RORgamma inh: blocks mouse ROR gamma transcriptional activity. Drosophila S2 Gal4-RORgamma UAS-luciferase reporter, 20 h. Potency, µM (titrated, usually from 53.6 µM), without a hit: at the highest dose activity change, negative = inhibition, usual class: inhibitors. actives 5.4% (n = 310,000); note: potency is the fitted concentration of half-maximal effect; nearly all actives have a fitted effect of over 60% in size
Target sequence (P51450 whole entry, looked up, the tested form may be a part): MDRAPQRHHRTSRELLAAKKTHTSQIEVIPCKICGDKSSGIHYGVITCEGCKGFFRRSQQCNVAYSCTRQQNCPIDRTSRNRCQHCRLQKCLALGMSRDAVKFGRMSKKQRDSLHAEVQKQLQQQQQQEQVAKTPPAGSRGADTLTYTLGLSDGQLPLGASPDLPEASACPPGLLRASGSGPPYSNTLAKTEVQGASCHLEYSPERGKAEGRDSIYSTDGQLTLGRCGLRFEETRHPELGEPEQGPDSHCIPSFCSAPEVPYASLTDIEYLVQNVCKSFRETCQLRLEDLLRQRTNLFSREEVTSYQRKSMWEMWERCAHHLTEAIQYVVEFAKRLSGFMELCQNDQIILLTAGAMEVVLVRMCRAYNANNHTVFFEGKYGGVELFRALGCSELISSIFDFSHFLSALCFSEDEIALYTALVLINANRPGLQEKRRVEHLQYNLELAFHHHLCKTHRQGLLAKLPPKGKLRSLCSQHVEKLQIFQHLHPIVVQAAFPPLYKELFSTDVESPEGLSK
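Schneider cells (Drosophila), stable Gal4 DBD–ROR gamma + UAS-luc; 1 hr cmpd preincubation; Cu2+ induction 700 uM final; 20 hr ambient; luminescence.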
TSHR antag: human thyrotropin receptor antagonism; P16473; TSHR-expressing cells, TSH-stimulated cAMP HTRF, 2 h; hits give low values; activity change, negative = inhibition, % at 11.5 µM; actives 0.2% (n = 330,000); AID 504810;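 active = activity change below a set negative limit, meaning inhibition stronger than a set level, cut at about -70% in these data; inconclusive = activity change between two set negative limits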
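Competitive HTRF cAMP read-out (cryptate anti-cAMP antibody, cAMP-d2; 30 min, room temperature) in freshly harvested TSHR cells. Compounds added before TSH at EC80 (4nM final), followed by 2 hours' incubation at 37 deg C.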
ELG1 repair inh: blocks ELG1-dependent DNA repair in HEK293T cells | HEK293T ELG1-luciferase reporter, luminescence, 16 h; DNA damage induced by 5-fluorouridine | Potency, µM (titrated, usually from 46.1 µM), for inactives: top-dose activity change, negative = inhibition, hits mostly inhibitors | actives 2.3% (n = 330,000) | AID 504467; note: potency is the fitted concentration of half-maximal effect; nearly all actives have a fitted effect of over 55% in size
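Overnight (16 hr) co-exposure of 2,000 cells/well to 5-fluorouridine and compound at 37 °C preceded detection. Luciferase was quantified via ONE-Glo luminescence; loss of signal denotes inhibition.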
FBPA coupling cs: counter-screen for Giardia aldolase inhibitors: coupling enzyme system; coupling enzyme system counterscreen, AmpLite Red fluorescence; activity change, negative = inhibition, % at 58.2 µM, hits read low; actives 0.67% (n = 290,000); in the data active = activity change below about -30%
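Counterscreen lacking aldolase: glyceraldehyde-3-phosphate coupling-enzyme reagent preincubated 10 min at RT with compound (at 57.5 uM final), then substrate/coupling system with AmpLite Red added; fluorescence read at 525/598 nm after 20 min RT.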
VP16 counter: counter-screen for ROR gamma inhibitors: Gal4-VP16 reporter. actives 3.5% (n = 310,000). Potency, µM (series often up to 53.6 µM), inactives show at the highest dose activity, negative = inhibition, most hits filed as inhibitors. Drosophila S2 Gal4-VP16 UAS-luciferase, luminescence, 20 h. AID 2546;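 note: Gal4-VP16 expression switched on by copper sulfate through the metallothionein promoter; potency is the fitted concentration of half-maximal effect; nearly all actives have a fitted effect of over 50% in size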
Starred values were filed as active, the others as inactive; u = inconclusive; x = no result given; ! = a repeat was not active; [ ] = remark or other dose. Sampled rows, rich in hits. Any-hit rate of the full collection: about 8%. Unless noted, calls come from the whole dose curve; as a rule, active = well fitted curve in the direction sought with a large enough effect; inconclusive = small, poorly fitted or top-dose-only effect, or another doubt; inactive = no such curve, though single readings can be large; an effect the other way counts as inactive or inconclusive. % is set by controls: 0 for no effect and ±100 for the full control effect.

SMILES | RORgamma inh | TSHR antag | ELG1 repair inh | FBPA coupling cs | VP16 counter
O=C(NN1C(=O)NC2(CCCCC2)C1=O)c1ccc(Cl)c(Cl)c1 | x | -7 | 17% | x | x
N#CCCn1c(=O)c(-c2ccccc2)nc2cnc(Oc3cccc(Cl)c3)nc21 | 18% | x | x | 1 | -10%
CCCn1c(SCC(=O)Nc2cccc(S(=O)(=O)N(C)C)c2)nc2ccccc2c1=O | 3% | -8 | 23µM* | 10 | -1%
COCCNC(=O)Cn1nc(-c2ccccc2C)ccc1=O | 5% | -3 | 16% | -2 | -10%
CCOc1ccc(C(=O)Nc2ccc(CN3CCOCC3)cc2)cc1Br | 17% | 4 | 1% | 1 | -4%
C=CCn1c(-c2cccn(Cc3ccc(Cl)cc3Cl)c2=O)n[nH]c1=S | 2.5µM* | -3 | -15% | 0 | 10µM*
COc1ccc(C(=O)Oc2cccc(/C=N/NC(N)=S)c2)cc1 | 16µM* | 2 | 1% | 1 | 10µM*
O=C(O)c1ccc(NCc2nc3ccccc3n2Cc2ccccc2)cc1 | 2% | 6 | 0% | 13 | 19%
CN1CC[C@@]2(CCCN(C(=O)c3cccc(F)c3)C2)C1 | -18% | x | x | -1 | 0%
Cc1cccc2nc(CSc3nnc4ccccn34)cn12 | 11µM* | x | x | 0 | u
COc1ccc(NC(=S)N2CCC(C(O)(c3ccccc3)c3ccccc3)CC2)cc1 | u | 0 | -27% | 2 | u
CCCCn1c(NC(=O)C2CCCCC2)nc2ccccc21 | 1.3µM* | 14 | 0% | -2 | 2.8µM*
COc1ccc(-n2c(=O)c(-c3ccc(F)cc3)nc3cncnc32)cc1 | -14% | x | x | 2 | 4%
O=C(C[n+]1cccc2ccccc21)c1ccc([N+](=O)[O-])cc1 | 13% | -7 | 21µM* | -4 | -18%
Cc1ccccc1C(=O)N/N=C/c1ccncc1 | -5% | -29 | 8% | x | 0%
COCCNC(=S)N(CCc1c(C)[nH]c2ccc(C)cc12)Cc1ccco1 | 11µM* | 5 | u | -3 | -10%
O=C(/C=C/c1ccc(F)cc1)NC(=S)N1CCN(Cc2ccccc2)CC1 | 2.5µM* | 6 | 13% | 3 | 7.1µM*
O=C(CSc1nnc2ccccn12)c1ccc2c(c1)OCCO2 | 13µM* | -1 | u | 0 | u
O=C(/C=C/c1cccs1)c1cc(Br)ccc1OC(=O)N1CCOCC1 | u | 13 | 16µM* | 0 | u
Cc1c(C(=O)N2CC(C)OC(C)C2)[nH]c2ccc(Br)cc12 (stereo unspecified) | -12% | -6 | -2% | 0 | -5%
Cc1ccc(S(=O)(=O)Nc2cc(C)cn(Cc3ccc(F)cc3)c2=O)cc1 | u | -2 | u | -17 | 18µM*
CCCCNC(=S)NNC(=O)c1ccoc1C | 8.9µM* | 8 | 5% | 3 | 14%
Cc1cc(-c2cc(C(=O)NCc3ccccc3)on2)nc(S(C)(=O)=O)n1 | 5µM* | 7 | u | 4 | u
COc1cc(NC(=O)Cc2ccccc2)cc(OC)c1 | 6% | 12 | -22% | 4 | 2%
O=C(c1nc(-c2ccccc2)n(-c2ccccc2)n1)N1CCN(S(=O)(=O)c2ccccc2)CC1 | 13% | -9 | 18µM* | 1 | -5%
SMILES | RORgamma inh | TSHR antag | ELG1 repair inh | FBPA coupling cs | VP16 counter
COc1ccc(C(CNC(=O)c2ccc(-c3nc4ccccc4s3)o2)N2CCCC2)cc1 (stereo unspecified) | x | 4 | u | x | x
COc1ccc(CCNC(=O)C(=O)NCC2OCCN2S(=O)(=O)c2ccc(Br)cc2)cc1OC (stereo unspecified) | u | -17 | 21µM* | 0 | 7.9µM*
CC1(C)CC(=O)C2=C(C1)NC(Nc1nc3ccccc3o1)=NC2c1ccccn1 (stereo unspecified) | 3.5µM* | -6 | -4% | -3 | 1.1µM*
CCOC(=O)Cc1csc(NC(=S)NC(=O)c2ccc(Cl)cc2)n1 | 7.1µM* | 5 | u | 4 | u
COc1ccc(C(=O)C(CN2CCCC2)c2ccccc2)cc1 (stereo unspecified) | u | 3 | 16µM* | 0 | u
CC(/C=C/c1ccc(O)cc1)=N/O | u | 32 | 23µM* | 0 | -10%
COc1ccc(CCNC(=O)c2cc(C)oc2C)cc1OC | 13% | -6 | -2% | -2 | -6%
Cc1nn(Cc2ccc(C(=O)N3CCCC3)o2)c(C)c1[N+](=O)[O-] | x | 13 | -2% | -1 | x
C=CCN(C)NC(=S)Nc1ccccc1 | 5µM* | 3 | 0% | -1 | 10µM*
CC(C)(C)c1ccc(CNC(=O)C2CCCN2C(=O)Nc2ccccc2)cc1 (stereo unspecified) | -14% | -8 | -7% | 2 | -9%
O=C(N/N=C/c1ccc(N2CCCCC2)o1)c1ccccc1[N+](=O)[O-] | u | 6 | -6% | -8 | 8.9µM*
COc1ccc(-n2c(SCC(=O)Nc3ccc(C(=O)O)cc3)nnc2-c2ccccc2)cc1OC | 3% | 6 | 1% | 5 | -6%
CSCC[C@H](N)C(=O)N[C@@H](C)C(=O)NCC(=O)N[C@@H](CCCN=C(N)N)C(=O)N[C@@H](CO)C(=O)NCC(=O)N[C@@H](CC(=O)O)C(=O)N[C@@H](CO)C(=O)N[C@@H](CC(=O)O)C(=O)N[C@@H](CCC(=O)O)C(=O)N[C@@H](CC(=O)O)C(=O)N[C@@H](CC(C)C)C(=O)N[C@@H](CC(C)C)C(=O)N[C@@H](CCCCN)C(=O)N[C@@H](C)C(=O)N[C@H](C(=O)O)C(C)C | 0% | x | x | 2 | -1%
Cc1cc(C)c(NC(=O)CSc2nc(COc3ccccc3)nc3ccccc23)c(C)c1 | u | 16 | u | 0 | 16µM*
CN(C)CCN1C(=O)C2C(C(=O)Nc3cc(Cl)cc(Cl)c3)C3C=CC2(O3)C1C(=O)NC1CCCCC1 (stereo unspecified) | 9% | 8 | 6% | 3 | 3%
O=C1C=C(c2cc(F)ccc2F)C[C@@H](c2ccc(F)cc2)C1 | x | -14 | 8% | x | x
CCC1=C2CC[C@H]3C(=O)N(C)C(=O)[C@H]3[C@H]2[C@@]2(C)C(=O)N(CC(=O)OC)C(=O)N2C1=O | -16% | x | x | 4 | 8%
CCCCCCCNC(=O)C1(CC2CC(c3ccc(Cl)cc3)=NO2)CCN(C(=O)OC(C)(C)C)CC1 (stereo unspecified) | 38% | -9 | u | -5 | 2%
COCCn1c(C(=O)N2CCCC2)cc2c1C[C@H]1CN(C(=O)c3ccccc3)[C@@](Cc3ccc(OC)cc3)(C(=O)OC)[C@@H]21 | 7% | x | x | 1 | 1%
CCOC(=O)Cc1csc(NC(=O)CCc2ccc(S(=O)(=O)N3CCOCC3)cc2)n1 | u | -17 | 12µM* | 1 | -26%
COc1ccc(CN2CC(C(N)=O)Oc3ccccc32)cc1F (stereo unspecified) | 1% | -5 | 2% | 0 | -3%
CC(=O)c1cccc(S(=O)(=O)N2CCC(C(=O)N(C)Cc3ccc(Cl)s3)CC2)c1 | x | 15 | u | x | x
CC(C)c1ccc(/C=C/C(=O)NC(=S)Nc2ccc(CN3CCOCC3)cc2)cc1 | 2.8µM* | -36 | u | -3 | 5µM*
Cc1cccc(N=C2NC(=O)/C(=C/c3cccs3)S2)c1 | u | 75 | u | 1 | 13µM*
Cc1nn(C(=O)N(C)C)c(C)c1CN1C(=O)c2ccccc2C1=O | -24% | -9 | 0% | 3 | 2%

Screening data (PubChem BioAssay)
